Results on 15 compounds are retold here after PubChem BioAssay (Tox21).

Each structure is given as a SMILES string. Values without a mark were called inactive. Results filed as inconclusive are left out. The source made the active and inactive calls. Unless noted, the call rests on the fitted dose curve; in most records, active means well fitted curve in the direction sought with a large enough effect in the repeat runs; inconclusive means weak or mixed curves; inactive means no such curve, though single readings can be large; an effect the other way counts as inactive or inconclusive.

Assay [1] can be described thus: qHTS assay to identify small molecule antagonists of the estrogen related receptor (ERR) signaling pathway - cell viability counter screen (AID 1224818). Further: series mostly up to about 46 µM. The gist of the method: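 Cytotoxicity check run alongside the ERR antagonist screen: cells exposed to test compounds 17.5 h at 37 C, viability taken as CellTiter-Fluor fluorescence intensity.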
Assay [2] in a line: qHTS assay to identify small molecule agonists of the estrogen related receptor (ERR) signaling pathway (AID 1224820). The gist of the method: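 An ERR cell line provided by NTP was seeded at 2,000 cells per well and allowed to settle for 6 h before compounds in DMSO were added. After 18 h at 37 C, luciferase activity was measured by One-Glo luminescence.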
(qHTS replaces the single test concentration by a dilution series.)

Assay [3] relates to estrogen-related receptor alpha (ERRalpha) with PGC-1alpha coactivator, human. The experiment in a line: qHTS assay to identify small molecule antagonists of the estrogen related receptor signaling pathway with the pleiotropic PPARgamma coactivator (PGC) (AID 1224821; calls by dose curve;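 further: series mostly up to about 46 µM; lower luminescence signal means antagonism of PGC/ERR signalling; nearly all actives have a fitted effect of over 50% in size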). The gist of the method:
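A PGC/ERR cell line supplied by NTP is seeded, allowed 6 h at 37 C, and treated with test compounds in DMSO for 18 h. Signal is then measured as luciferase luminescence using One-Glo.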

Assay [4] can be described thus: qHTS assay to identify small molecule antagonists of the estrogen related receptor signaling pathway with the pleiotropic PPARgamma coactivator (PGC) cell viability counter screen (AID 1224822; further: series mostly up to about 46 µM). Summed up:
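Viable cell signal (CellTiter-Fluor, 30 min, 37 C/5% CO2) was measured in PGC/ERR cells after a 17.5 h compound incubation.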

Assay [5] is described as follows: qHTS assay to identify small molecule agonists of the estrogen related receptor signaling pathway with the pleiotropic PPARgamma coactivator (PGC) (AID 1224823). Further: potency means the concentration at half of the fitted maximal effect. The gist of the method:
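Compounds dissolved in DMSO are added by pin tool to PGC/ERR cells that have settled for 6 h, and incubation continues 18 h at 37 C. Reporter output is measured as One-Glo luminescence.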

A short description of assay [6]: qHTS assay to identify small molecule antagonists of the estrogen related receptor (ERR) signaling pathway from Tox21 library - cell viability counter screen (AID 1224834). Further: nearly all actives have a fitted effect of over 30% in size. Summed up:
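In this quantitative HTS format, ERR cells receive compounds in DMSO and are incubated for 17.5 h at 37 C. Live-cell protease activity is then detected with CellTiter-Fluor.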

Assay [7] can be described thus: qHTS assay to identify small molecule antagonists of the estrogen related receptor signaling pathway with the pleiotropic PPARgamma coactivator (PGC) from Tox21 10K library - cell viability counter screen (AID 1224840; active means well fitted cell-killing curve with a large enough effect in the repeat runs, not every such curve was filed as active; further: nearly all actives have a fitted effect of over 40% in size). Summed up: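 Viability counter screen, PGC/ERR cells: 17.5 h compound exposure at 37 C, CellTiter-Fluor fluorescence endpoint.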
Assay [8] is described as follows: qHTS assay to identify small molecule agonists of the estrogen related receptor signaling pathway with the pleiotropic PPARgamma coactivator (PGC) from Tox21 10K library (AID 1224842). Further: nearly all actives have a fitted effect of over 15% in size. Summed up: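 Luminescence from One-Glo (30 min, room temperature) measured after PGC/ERR cells had 18 h at 37 C with pinned compound (23 nL in DMSO). Cells had been seeded at 2,000 per well and pre-incubated 6 h.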

The nature of assay [9]: qHTS assay to identify small molecule antagonists of the estrogen related receptor (ERR) signaling pathway from Tox21 library (AID 1224848). Further: nearly all actives have a fitted effect of over 50% in size. The gist of the method:
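Luciferase luminescence (ONE-Glo, 30 min room temperature) was the read-out. Cells of the NTP-supplied ERR line, 2,000 per well, were given 6 h at 37 C before compound addition in DMSO and 18 h exposure at 37 C.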

Assay [10] addresses Acetylcholinesterase (Homo sapiens) (UniProt P22303). The experiment in a line: Acetylcholinesterase (AChE) small molecule antagonists: colormetric cell-based qHTS assay (AID 1347395; calls by dose curve; further: nearly all actives have a fitted effect of over 30% in size). Summed up:
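Colorimetric readout: DTNB quantifies thiocholine from acetylthiocholine hydrolysed by endogenous AChE of SH-SY5Y cells (2,000/well, plated overnight). Compound pretreatment 30 min, substrate incubation 90 min, both 37 C.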

The target is the same in assay [11]. The assay is described as follows: Acetylcholinesterase (AChE) small molecule antagonists: enzyme-based qHTS assay (AID 1347397; calls by dose curve; further: nearly all actives have a fitted effect of over 55% in size). Conditions: Potency: AChE enzyme activity inhibition; outcome: AChE enzyme activity inhibition. Summed up:
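Colorimetric DTNB readout of acetylthiocholine hydrolysis, 10 min at room temperature, after 30 min room-temperature exposure of 50 mU/mL recombinant human enzyme to compound; DMSO vehicle control.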

Assay [12] has the same target. The assay is described as follows: Acetylcholinesterase (AChE) small molecule antagonists: fluorescence cell-based qHTS assay (AID 1347398; calls by dose curve; further: nearly all actives have a fitted effect of over 50% in size). The following applies: Potency: AChE activity; outcome: AChE activity. The gist of the method:
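Cellular AChE activity read as thiocholine from acetylthiocholine hydrolysis, detected by Thiolite Green fluorescence at 490/520 nm after 40 min at room temperature. Compounds were pre-incubated 30 min at 37 C on adherent SH-SY5Y cells.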

Assay [13] has the same target. The assay is described as follows: Acetylcholinesterase (AChE) small molecule antagonists: enzyme-based qHTS assay with human liver microsomes (AID 1347399; calls by dose curve; further: nearly all actives have a fitted effect of over 60% in size). The following applies: Potency: qHTS inhibition; outcome: qHTS inhibition. The gist of the method:
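Recombinant human AChE (50 mU/mL in the enzyme mix) and human liver microsomes (0.25 mg/mL final) were preincubated with compound and NADPH (0.25 mg/mL final) for 30 min at 37 C. Acetylthiocholine/DTNB was then added; thiocholine was read colorimetrically after 10 min at room temperature.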

A short description of assay [14]: qHTS assay to identify small molecule antagonists of the estrogen related receptor (ERR) signaling pathway (AID 1224819;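 further: luminescence from an ERR-driven luciferase reporter measured with One-Glo reagent; series mostly up to about 46 µM; nearly all actives have a fitted effect of over 50% in size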). The gist of the method: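 ERR reporter cells were plated at 2,000 cells/well and left 6 h at 37 C/5% CO2 before pin-tool transfer of compounds in DMSO. After 18 h at 37 C, One-Glo was added and luminescence was read 30 min later at room temperature.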

Chain of Acetylcholinesterase (Homo sapiens) (P22303 whole entry, looked up): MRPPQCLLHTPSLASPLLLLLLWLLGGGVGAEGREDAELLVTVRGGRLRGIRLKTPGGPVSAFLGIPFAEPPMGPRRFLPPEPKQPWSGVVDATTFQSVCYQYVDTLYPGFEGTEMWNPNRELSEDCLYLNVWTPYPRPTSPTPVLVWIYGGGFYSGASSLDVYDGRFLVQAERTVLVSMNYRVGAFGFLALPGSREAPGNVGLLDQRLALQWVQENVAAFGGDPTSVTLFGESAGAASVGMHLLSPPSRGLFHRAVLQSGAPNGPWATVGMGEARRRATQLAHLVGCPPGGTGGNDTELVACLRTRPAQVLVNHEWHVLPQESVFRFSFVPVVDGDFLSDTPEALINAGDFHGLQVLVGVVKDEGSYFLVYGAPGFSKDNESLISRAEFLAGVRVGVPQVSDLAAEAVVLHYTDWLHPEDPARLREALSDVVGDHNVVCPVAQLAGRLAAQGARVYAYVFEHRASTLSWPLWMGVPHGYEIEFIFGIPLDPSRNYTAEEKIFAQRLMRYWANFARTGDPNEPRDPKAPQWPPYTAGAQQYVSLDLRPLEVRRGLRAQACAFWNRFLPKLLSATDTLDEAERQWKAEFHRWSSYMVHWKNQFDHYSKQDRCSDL

With `Nc1cc2c(ncn2CCOCP(=O)(O)O)c(=O)[nH]1`, the Potency entry in [1], in assay [2], in assay [3], in assay [4] and in assay [5] was “inactive” each time.

In the case of `[Cl-].[Cl][Pt].[NH2-].[NH2-].c1ccncc1`, the Potency result in assay [1] and in assay [4] was “inactive” in each case.

As for `CCC1C(=O)OCC1Cc1cncn1C` (centres undefined), the Potency entry in assay [6], in [7], in assay [8], in assay [9], in [10] and in assay [11] was “inactive” each time. The Potency entry in assay [12] and in assay [13] was “inactive” throughout.

On to `CN1CCC[C@@H]1Cc1c[nH]c2ccc(Nc3ncccc3[N+](=O)[O-])cc12`, for which the Potency entry in assay [14], in assay [2], in assay [3] and in assay [5] was “inactive” each time.

`c1ccc2cc(CC3=NCCN3)ccc2c1`: the Potency entry in assay [1] and in assay [4] was “inactive” each time.

With `NC1CC1c1ccccc1` (centres undefined), the Potency result in assay [1] and in [4] was “inactive” each time.

Regarding `CCNC(=O)[C@H]1O[C@@H](n2cnc3c(N)ncnc32)[C@H](O)C1O` (some centres undefined), the Potency result in [2], in [3] and in assay [4] was “inactive” each time. In assay [5], the Potency was 168 nM (active).

For the compound `CC[C@@H]1C(=O)OC[C@@H]1Cc1cncn1C`, the Potency entry in assay [1] and in [4] was “inactive” in each case.

As for `O=C1CC[C@@]2(O)C3Cc4ccc(O)c5c4C2(CCN3CC2CC2)[C@H]1O5` (some centres undefined), the Potency result in assay [1] and in assay [4] was “inactive” in each case.

As for `CN1CC[C@@]2(C)c3cc(OC(=O)Nc4ccccc4)ccc3N(C)[C@@H]12`, the Potency entry in [1], in [3] and in assay [5] was “inactive” in each case.

With `CN1CC[C@@]2(C)c3cc(O)ccc3N(C)C12` (some centres undefined), the Potency result in [2] and in [5] was “inactive” in each case.

Regarding `c1ccc(CCCN2CCN(CCOC(c3ccccc3)c3ccccc3)CC2)cc1`, the Potency result in [2], in assay [4] and in [5] was “inactive” in each case.

With `C[N+]1(C)C2CCC1CC(OC(=O)C(CO)c1ccccc1)C2` (centres undefined), the Potency result in assay [1] and in assay [4] was “inactive” in each case.

On to `COC[C@H]1OC(=O)c2coc3c2[C@@]1(C)C1=C(C3=O)C2CCC(=O)[C@@]2(C)C[C@H]1OC(C)=O` (some centres undefined), for which the Potency entry in assay [2], in [3], in [4] and in assay [5] was “inactive” each time.

Turning to `Cc1nccc2c1[nH]c1ccccc12`, the Potency entry in [1], in assay [2], in [4] and in [5] was “inactive” in each case.
